Measured values published in PubChem BioAssay (NCI).
Values joined by “and” are separate entries in the source; they are usually repeats but may differ in a detail not shown here. Equal values may be shown once. The panel holds about 83,000 compounds, 20% with a hit somewhere; the sample as a whole holds those more often.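 Interpretation: 100, growth as untreated; towards 0, rising growth inhibition; 0, no net growth; 0 to -100, cell death. Compounds scoring below 10 were considered active.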 Active and inactive are the calls of the source.

Key:
Experiment in all cases: NCI-60 one-dose screen, 48 h (100 = growth as untreated, 0 = no growth, -100 = all killed)
NCI-H23 lung = settings: 10 µM unless noted
NCI-H226 lung = settings: 10 µM unless noted
NCI-H322M lung = settings: 10 µM unless noted
HOP-62 NSCLC = settings: 10 µM unless noted
NCI-H460 lung = settings: 10 µM unless noted
NCI-H522 lung = settings: 10 µM
786-0 renal = settings: 10 µM unless noted
COLO 205 colon = settings: 10 µM unless noted
DU-145 prostate = settings: 10 µM unless noted
K-562 leukemia = settings: 10 µM unless noted
MALME-3M melanoma = settings: 10 µM unless noted
MDA-MB-231 breast = settings: 10 µM unless noted
RXF 393 renal = settings: 10 µM unless noted
SF-268 CNS = settings: 10 µM unless noted
SF-295 CNS = settings: 10 µM unless noted
SF-539 CNS = settings: 10 µM unless noted
UACC-257 melanoma = settings: 10 µM unless noted
M14 melanoma = settings: 10 µM unless noted
A549/ATCC NSCLC = settings: 10 µM unless noted
HOP-92 NSCLC = settings: 10 µM

Structure (SMILES) | growth (NCI-H23 lung) | growth (NCI-H226 lung) | growth (NCI-H322M lung) | growth (HOP-62 NSCLC) | growth (NCI-H460 lung) | growth (NCI-H522 lung) | growth (786-0 renal) | growth (COLO 205 colon) | growth (DU-145 prostate) | growth (K-562 leukemia) | growth (MALME-3M melanoma) | growth (MDA-MB-231 breast) | growth (RXF 393 renal) | growth (SF-268 CNS) | growth (SF-295 CNS) | growth (SF-539 CNS) | growth (UACC-257 melanoma) | growth (M14 melanoma) | growth (A549/ATCC NSCLC) | growth (HOP-92 NSCLC)
Cc1cc(-c2ccc(N=Nc3ccc4c(S(=O)(=O)O)cc(S(=O)(=O)O)c(N)c4c3O)c(C)c2)ccc1N=Nc1ccc2c(S(=O)(=O)O)cc(S(=O)(=O)O)c(N)c2c1O | 81.7% (inactive) | 89.2% (inactive) | 119% (inactive) | 95.7% (inactive) | 111% (inactive) | 85.6% (inactive) | 101% (inactive) | 111% (inactive) | 105% (inactive) | 90.8% (inactive) | 107% (inactive) | 110% (inactive) | 101% (inactive) | 102% (inactive) | 93.7% (inactive) | 90.8% (inactive) | 105% (inactive) | 118% (inactive) | – | –
Cn1cnc([N+](=O)[O-])c1Sc1ncn[nH]1 | 91.7% (inactive) | 102% (inactive) | 101% (inactive) | 96.9% (inactive) | 115% (inactive) | 82.9% (inactive) | 102% (inactive) | – | 108% (inactive) | 137% (inactive) | 91.6% (inactive) | 106% (inactive) | 26.1% (inactive) | 106% (inactive) | 116% (inactive) | 103% (inactive) | 4.36% (active) | 95.9% (inactive) | 99.4% (inactive) | –
N#CC(C#N)N=Nc1ccc(Cl)cc1 | 36.5% (inactive) | 75.1% (inactive) | 93.2% (inactive) | 84.9% (inactive) | 91% (inactive) | -12.4% (active) | 59% (inactive) | -33.9% (active) | 68.2% (inactive) | 10.2% (inactive) | 15.6% (inactive) | 47.2% (inactive) | 61.4% (inactive) | 84.9% (inactive) | 94.7% (inactive) | 53.1% (inactive) | 20.8% (inactive) | 60.1% (inactive) | – | –
CC(C)NC(=O)N/C=C(\C#N)C(N)=O | 92.7% (inactive) | 97.5% (inactive) | 99.5% (inactive) | 88.2% (inactive) | 91.1% (inactive) | 87.2% (inactive) | 99% (inactive) | 103% (inactive) | 107% (inactive) | 116% (inactive) | 89.3% (inactive) | 111% (inactive) | 98.9% (inactive) | 101% (inactive) | 102% (inactive) | 97.9% (inactive) | – | 95.3% (inactive) | – | –
c1ccc(-c2nc3ccccc3s2)cc1 | 88.2% (inactive) | – | 81.1% (inactive) | 76.3% (inactive) | 97.5% (inactive) | – | 105% (inactive) | 110% (inactive) | 113% (inactive) | 102% (inactive) | 97.5% (inactive) | 68.5% (inactive) | 106% (inactive) | 95% (inactive) | 97.9% (inactive) | 96% (inactive) | 98.5% (inactive) | 97.3% (inactive) | – | –
Cc1ccc(S(=O)(=O)c2ccccc2)cc1 | 54.5% (inactive) | 85.6% (inactive) | 57.1% (inactive) | 44.2% (inactive) | 20.7% (inactive) | – | – | 18.4% (inactive) | 26.3% (inactive) | 23.2% (inactive) | 66.6% (inactive) | 50% (inactive) | 39.3% (inactive) | 47.9% (inactive) | 2.7% (active) | 28.7% (inactive) | 8.5% (active) | 15.4% (inactive) | – | –
COc1ccc2cc1Oc1ccc(cc1)C[C@H]1c3cc(c(OC)cc3CCN1C)Oc1c(OC)c(OC)cc3c1[C@H](C2)N(C)CC3 | 92.7% (inactive) | 113% (inactive) | 52.6% (inactive) | 17.7% (inactive) | 44.9% (inactive) | 1.42% (active) | 46.3% (inactive) | 44.8% (inactive) | 53.1% (inactive) | -75.4% (active) | 16.3% (inactive) | 8.45% (active) | 47.2% (inactive) | 78.2% (inactive) | 71.8% (inactive) | -74.4% (active) | 46.2% (inactive) | -78.8% (active) | – | –
O=C1OC(C(O)C(O)CO)C(O)=C1O (configuration not stated) | 113% (inactive) and 98.1% (inactive) | 100% (inactive) | 111% (inactive) and 97.3% (inactive) | 94.4% (inactive) and 88.1% (inactive) | 96.8% (inactive) and 112% (inactive) | 8.89% (active) and 80% (inactive) | 95% (inactive) and 97.2% (inactive) | 101% (inactive) and 96.9% (inactive) | 115% (inactive) | 99% (inactive) and 90.4% (inactive) | 94.2% (inactive) | 116% (inactive) and 101% (inactive) | 116% (inactive) | 109% (inactive) and 105% (inactive) | 136% (inactive) and 101% (inactive) | 96.8% (inactive) | 98.7% (inactive) and 88.2% (inactive) | 96.9% (inactive) and 100% (inactive) | – | –
Oc1ccc(Cc2ccccc2Cl)c(O)c1 | 89.5% (inactive) | – | 86.5% (inactive) | 91.9% (inactive) | 101% (inactive) | 94.7% (inactive) | 102% (inactive) | 106% (inactive) | – | 91.5% (inactive) | – | 71.7% (inactive) | 83.9% (inactive) | – | – | 93.9% (inactive) | 93.2% (inactive) | 99.1% (inactive) | – | 89.4% (inactive)
O=C(Cc1ccccc1)c1ccc(O)c(Cl)c1 | 24% (inactive) | 83.7% (inactive) | 80% (inactive) | 70.4% (inactive) | 32.3% (inactive) | 10.3% (inactive) | 26.8% (inactive) | 55.4% (inactive) | 18.5% (inactive) | 21.4% (inactive) | 50.2% (inactive) | 49.8% (inactive) | 41.7% (inactive) | 41.7% (inactive) | 47.8% (inactive) | 32.9% (inactive) | 66.7% (inactive) | 30.1% (inactive) | – | –
O=C(/C=C/c1ccccc1)c1ccccc1 | 84.6% (inactive) | 126% (inactive) | 115% (inactive) | 94.9% (inactive) | 93.1% (inactive) | 84.8% (inactive) | 86.9% (inactive) | 114% (inactive) | 97.7% (inactive) | – | 128% (inactive) | 110% (inactive) | 114% (inactive) | 97.2% (inactive) | 99.1% (inactive) | 88.2% (inactive) | 106% (inactive) | 98.1% (inactive) | – | –
CCCCCCCCCCNC(=O)CI | -48.8% (active) | 76.7% (inactive) | 96.8% (inactive) | -20.8% (active) | 101% (inactive) | – | -81.2% (active) | -20% (active) | 99.1% (inactive) | 0.309% (active) | – | 9.39% (active) | -86.5% (active) | 37.1% (inactive) | – | 39.1% (inactive) | 66.3% (inactive) | -24.8% (active) | – | –
Nc1ccc2c(O)cc(S(=O)(=O)O)cc2c1 | 93.8% (inactive) and 96.2% (inactive) | 96% (inactive) and 91.9% (inactive) | 103% (inactive) and 119% (inactive) | 86.1% (inactive) and 92.4% (inactive) | 98.4% (inactive) and 102% (inactive) | 106% (inactive) and 88.1% (inactive) | 98.9% (inactive) and 105% (inactive) | – | 114% (inactive) and 110% (inactive) | 93% (inactive) and 96.7% (inactive) | 122% (inactive) and 111% (inactive) | 107% (inactive) and 106% (inactive) | 110% (inactive) and 89.3% (inactive) | 118% (inactive) and 101% (inactive) | 99.5% (inactive) | 87.2% (inactive) and 96% (inactive) | 101% (inactive) and 94.3% (inactive) | 98.7% (inactive) | – | –
CCOC(=O)c1c(C)cc(=O)oc1C | 101% (inactive) | 96.8% (inactive) | 110% (inactive) | 97.2% (inactive) | 110% (inactive) | 115% (inactive) | 103% (inactive) | 116% (inactive) | 114% (inactive) | 89% (inactive) | 87.7% (inactive) | 96.3% (inactive) | 109% (inactive) | 106% (inactive) | – | 107% (inactive) | 101% (inactive) | 98% (inactive) | – | –
